The list is not random: actives were taken first. Their share in the collection is about 3.8%.
HSF1 inhib: HSF1 inhibitors in luciferase reporter cells, primary screen, cell-based, NIH3T3, luminescence | NIH3T3-HGL HSE-luciferase, MG132-induced, luminescence 8 h; hits give low values | activity change, negative = inhibition, % at 7.5 µM (by protocol) | hit rate 0.77% among 300,000 | AID 2098, 2009;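 active = more than half of replicate wells show activity change below -50%, luminescence cut by over half; inconclusive = some wells, but at most half, below -50%; inactive = no replicate well below -50%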;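 also: luciferase reports HSF-1 transcriptional activity via heat shock element; 0% = median of DMSO wells and -100% = zero luminescence signal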
MITF act: activators of MITF-driven TRPM1 promoter reporter, primary screen, cell-based, SK-MEL-5, luciferase, single point; hit rate 0.75% among 300,000; SK-MEL-5 TRPM1-promoter luciferase, 24 h; % of positive control, neutral wells = 0; activation, % at 12.5 µM;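 active = mean activation of at least 80% with every replicate also reaching 80%; inconclusive = mean reaches 80% but some replicate falls short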;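 also: 0% = neutral control wells and 100% = parthenolide positive control wells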
esBAF inh: Bmi1 luciferase reporter increase in mESCs, primary screen, esBAF inhibitor project, mouse ES cells, Bmi1 luciferase knock-in, single point. hit rate 2% among 350,000. reporter increase, % at 12.5 µM. 24 h; 100% = twice the neutral-well signal; in the data active = activation above about 40%; inconclusive = no clear call, values can overlap the other calls;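 also: 0% = median of the plate's neutral control wells and 100% = double that signal; a rise in the Bmi1 reporter signal indicates esBAF inhibition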
Wnt bcat act: Wnt/beta-catenin pathway activators, primary screen, cell-based, plate reader, single point; activation, % at 9.35 µM; AID 743398, 2014; hit rate 1.2% among 300,000; Wnt/beta-catenin reporter cell assay, activator; in the data active = activation above about 30%, passing the limit was not always enough; inconclusive = no clear call, values can overlap the other calls;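 also: 0% = neutral control wells and 100% = positive control wells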
HSF1 activator: HSF-1 activators, primary screen, NIH3T3-HGL cells, MG132 stress, luminescence, single point; NIH3T3-HGL HSF-1 luciferase reporter, 8 h; 100% = twice DMSO control signal; hit rate 1.7% among 300,000; activation, % at 9 µM;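 active = mean replicate activation of at least 50% with a set share of replicates each reaching 50%; inconclusive = only one of those two conditions met; inactive = mean below 50% and too few replicates reaching it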;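 also: 0% = median of the neutral control wells and 100% = twice that signal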
* marks the source's active call; other numbers are inactive results; ? = inconclusive; . = not tested or not shown.

SMILES	HSF1 inhib	MITF act	esBAF inh	Wnt bcat act	HSF1 activator
COc1ccc2nc(/N=C(\N)NC(=O)C(C)(C)C)nc(C)c2c1	7	78	48*	.	35
COc1ccc(Cc2c(-c3ccc(F)cc3)nc3ccc(Cl)cn23)c(C)c1	.	.	44*	-1	.
O=C(Nc1cccc2ccccc12)c1ccccc1	15	55	51*	17	37
Cc1noc(NS(=O)(=O)c2ccc(NC(=O)c3ccc(N4C(=O)c5ccccc5C4=O)cc3)cc2)c1C	-5	?	.	-1	9
COc1ccc(CNC(=O)Cc2ccc(NC(=O)C3=C(C)OCCS3)cc2)cc1	17	8	8	10	16
NC(=O)c1ccccc1NC(=O)/C=C/c1c(Cl)cccc1Cl	40	.	33	28	83*
O=C(N/N=C/c1ccccc1Cl)c1ccc(F)cc1	32	47	16	.	56*
C[C@H]1CN([C@@H](C)CO)C(=O)c2cccc(NC(=O)Nc3ccccc3)c2O[C@H]1CN(C)Cc1ccc(Cl)c(Cl)c1	.	.	0	.	.
C[n+]1c(/C=C/c2ccc3c(c2)OCO3)ccc2ccccc21	-72*	4	.	-2	-76
COc1cnc(-c2ccccn2)nc1Sc1ccc(C)cc1	-6	-5	.	-2	-13
C[C@@H](NC(=O)C[C@H]1C=C[C@H](NC(=O)C2CCC2)[C@H](CO)O1)c1ccccc1	.	.	-1	.	.
Cc1nn2cc(-c3cccc(Cl)c3)cnc2c1Br	16	20	.	6	-2
Cc1nn(C)cc1/C=N/NC(=S)Nc1ccccc1	5	.	69*	40*	26
C[C@]12C[C@H](O)[C@@H]3c4ccc(O)cc4CCC3[C@@H]1CCC2=O (stereo partly specified)	-6	11	-1	-1	-2
COc1ccc(NC(=O)N(C)C[C@@H]2Oc3ncccc3C(=O)N([C@H](C)CO)C[C@@H]2C)cc1	.	.	4	.	.
CCCN1[C@H](C(=O)NC2CCC2)[C@@H](CO)[C@@H]2Cn3c(ccc(-c4cccnc4)c3=O)[C@@H]21	.	.	2	.	.
CCOc1ccc(NCc2cccn2-c2nnc(N3CCC(C(=O)NCCCN4C(C)CCCC4C)CC3)s2)cc1 (stereo unspecified)	-7	-48	7	-2	-9
CC1Oc2ccccc2C(=O)N(CC(=O)c2ccc3c(c2)OCCO3)C1=O (stereo unspecified)	7	19	16	5	-5
CC1COc2c3ccccc3nn21 (stereo unspecified)	.	.	.	3	.
O=C(C[C@@H]1CC[C@H]2[C@@H](COC[C@H](O)CN2Cc2ccc3c(c2)OCO3)O1)N1CCOCC1	.	.	-3	.	.
O=C(C[C@H]1C[C@H]2c3cc(NC(=O)c4ccc5c(c4)OCO5)ccc3O[C@H]2[C@H](CO)O1)NCC(F)(F)F	.	.	4	.	.
CN(CC1CCCCO1)C(=O)c1cc(COc2ccc(F)cc2Cl)on1 (stereo unspecified)	13	61	43*	13	12
OC(c1ccc(F)cc1)c1nc(/C=C/c2ccccc2)cs1 (stereo unspecified)	.	.	50*	?	.
COc1cccc2c1nc(C)c1cc(C)oc12	5	31	18	.	23
CCc1ccc2c(c1)C(=O)c1ccccc1C2=O	40	35	.	74*	81*
SMILES	HSF1 inhib	MITF act	esBAF inh	Wnt bcat act	HSF1 activator
CC(=O)N[C@@H]1CC[C@@H](CC(=O)NCc2ccc(Cl)cc2)O[C@H]1CO	.	.	3	.	.
N#C/C(=N\Nc1ccc(Br)cc1)C(=N)N1CCOCC1	16	92*	56*	12	34
O=C(Nc1ccc2c(c1)OCCO2)c1c(F)cccc1F	28	102*	-11	21	41
CCCC(=O)Nc1ccc2c(c1)OC[C@H](C)N(C(=O)c1cnccn1)C[C@@H](C)[C@H](OC)CN(C)C2=O	.	.	-3	.	.
Cc1nn(-c2ccccc2)c(N)c1C(c1ccccc1)c1c(C)nn(-c2ccccc2)c1N	63	-6	.	1	79*
O=C(Nc1cccc(-c2nc3ccccc3o2)c1)c1cccnc1	7	19	.	-1	23
CCOC(=O)C1=NN(C(=O)c2ccc(C)cc2)C(O)(c2ccc(Cl)cc2)C1 (stereo unspecified)	159	-12	1	2	166*
O=C(/C=C/c1ccc(O)c([N+](=O)[O-])c1)c1ccc2ccccc2c1	3	-9	-3	2	18
CCN1C(=O)c2ccccc2S(=O)c2ccc(C(=O)NCc3ccc(OC)cc3)cc21 (stereo unspecified)	-87*	-11	3	3	-90
Cn1c(-c2ccc([N+](=O)[O-])cc2)nc2ccccc21	16	34	6	32*	18
CCCCNC(=O)COC(=O)c1c2c(nc3ccccc13)/C(=C/c1cccs1)CC2	.	28	.	23	.
COc1ccc(CCNC(=O)Cc2cccs2)cc1	-55*	-1	.	1	-67
CC1(C)CC(=O)C(N=Nc2ccc(-c3ccccc3)cc2)=C(O)C1	6	96*	.	0	12
CC(=O)Nc1ccc(NC(=O)Nc2ccc(C)cc2C)cc1	1	13	.	0	23
O=C(Nc1cccc(F)c1)NC1CCCCC1	16	24	26	.	25
COC(=O)C1C(=O)c2c([nH]c(C(=O)OC3CCCC3C)c2C)CC1C (stereo unspecified)	26	99*	74*	26	37
CO[C@@H]1CN(C)C(=O)c2cc(NC(=O)C3CC3)ccc2OC[C@@H](C)N(Cc2ccncc2)C[C@H]1C	.	.	-3	.	.
Cc1cc(C(=O)CSc2nnc(-c3ccccc3)n2-c2ccccc2)c(C)n1-c1ncn[nH]1	0	.	9	-1	-9
CC(/C=C1\SC(=O)N(CCCC(=O)O)C1=O)=C\c1ccccc1	-73*	-85	-83	-17	-78
O=C(c1cc(=O)[nH]c2ccccc12)N1CCN(c2ccc([N+](=O)[O-])cc2)CC1	-1	-13	-2	39*	2
CCc1c(C)nc2ccc(Br)cc2c1Cl	5	.	53*	.	7
C=CCn1cccc(C(=O)Nc2ccc(C)cc2)c1=O	19	.	39	2	56*
Cc1cc(C[n+]2cc(Br)ccc2N)c2ncccc2c1	-1	1	.	41*	-22
CC1(C)Cc2nc(NCCN3CCOCC3)c(C#N)cc2CO1	42	-4	-9	-3	103*
CCOC(=O)N1CCC(NC(=O)c2oc3c(F)cccc3c2C)CC1	1	44	50*	13	5

Screening results deposited in PubChem by Broad Institute.
